From PubChem BioAssay
Rows were chosen to be rich in hits. Some 3.6% of all compounds tested hit in one or more screens of this group.
PLK1 PBD block = inhibitors of human PLK1 polo-box domain binding; P53350; Plk1 PBD binding of FITC phosphopeptide, fluorescence polarization; Potency, µM, inactives show max response, negative = inhibition, most hits filed as inhibitors; 360,000 compounds, 2.8% hits; also: potency is read from the fitted curve at half-maximal effect; series mostly up to about 57 µM; % is scaled to controls: 0 for no effect and ±100 for the full control effect; nearly all actives have a fitted effect of over 65% in size
Target sequence (P53350 whole entry, looked up, the tested form may be a part): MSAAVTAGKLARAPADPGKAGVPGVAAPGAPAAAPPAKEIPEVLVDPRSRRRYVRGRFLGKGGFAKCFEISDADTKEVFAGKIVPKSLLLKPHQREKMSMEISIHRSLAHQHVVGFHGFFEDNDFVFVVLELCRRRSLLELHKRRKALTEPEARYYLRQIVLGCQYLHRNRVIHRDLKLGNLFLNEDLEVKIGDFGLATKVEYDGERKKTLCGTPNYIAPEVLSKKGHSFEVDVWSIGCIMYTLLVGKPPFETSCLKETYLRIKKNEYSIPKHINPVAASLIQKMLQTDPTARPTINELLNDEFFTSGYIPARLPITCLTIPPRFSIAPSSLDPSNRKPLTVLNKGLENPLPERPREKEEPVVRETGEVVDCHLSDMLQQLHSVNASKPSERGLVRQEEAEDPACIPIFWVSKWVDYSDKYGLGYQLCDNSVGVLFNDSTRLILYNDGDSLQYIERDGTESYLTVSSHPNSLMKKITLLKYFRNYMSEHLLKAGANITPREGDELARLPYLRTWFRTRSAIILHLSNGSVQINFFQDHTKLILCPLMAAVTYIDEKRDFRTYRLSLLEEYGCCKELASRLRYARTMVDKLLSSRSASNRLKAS
KAT2A inh = blocks human GCN5L2 histone acetyltransferase | Potency, µM (highest dose often 58.9 µM), inactives show at the top dose activity change, negative = inhibition, hits mostly inhibitors | 390,000 compounds, 0.21% hits | Q92830 | GCN5L2 HAT assay, ThioGlo1 CoA-SH fluorescence; also: potency is read from the fitted curve at half-maximal effect; % is scaled to controls: 0 for no effect and ±100 for the full control effect
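ThioGlo1-coupled HAT assay: 20nM GCN5L2, 70uM acetyl-CoA, 75uM H3(1-25) peptide, pH 7.5. Fluorescence read at 340/540nm at start and after 20 min at room temperature.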
Rango complex inh = Rango-importin beta binding inhibition | Q14974 | Rango CFP/YFP FRET sensor + importin beta, 45 min | Potency, µM (titrated, usually from 92.2 µM), without a hit: at the top dose inhibition of complex formation | 340,000 compounds, 0.031% hits | AID 540263; calls by dose curve;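 also: potency is read from the fitted curve at half-maximal effect; 0% = DMSO wells and 100% = buffer wells lacking importin beta; nearly all actives have a fitted effect of over 15% in size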
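FRET biosensor Rango (snurportin 1 IBB between N-terminal EYFP and C-terminal Cerulean), 50 nM in PBS/1 mM DTT/0.02% Tween-20/0.1% BSA, preincubated 5 min RT with compound; 0.125 microM importin beta added, 45 min RT, CFP/YFP FRET ratio read.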
Rango dissoc inh = prevents RanGTP from dissociating the Rango-importin beta complex. O95149+P62826. Biochemical FRET Rango-importin beta, RanGTP-induced dissociation. Potency, µM (series often up to 46.1 µM), inactives show at the highest dose activity change, negative = inhibition. 340,000 compounds, 0.071% hits; calls by dose curve; also: potency is read from the fitted curve at half-maximal effect; % of control where 0% means no effect; nearly all actives have a fitted effect of over 45% in size
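Quantitative HTS using a FRET biosensor: 0.1 uM Rango, 0.25 uM importin beta, 0.6 uM Ran, 2 mM GTP, 0.2 uM RCC1 final, PBS with DTT, Tween-20 and BSA. Post-read taken 45 min after Ran addition.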
PI5P4Ka inh = inhibitors of human PI5P4K alpha; AID 652105; max response, %; 330,000 compounds, 1.2% hits; PI5P4Kalpha enzyme, ADP-Glo luminescence, 60 min; hits give low values; active = max response of -50% or lower; inconclusive = between -30% and -50%; inactive = -30% or higher; also: value at the top dose of about 77 µM; % is scaled to controls: 0 for no effect and ±100 for the full control effect
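PI5P4Kalpha ADP-Glo assay; 5 microM ATP final; 60 min RT reaction; HEPES pH 7.4/EGTA/CHAPS, 5% DMSO; controls lacking substrate or enzyme; luminescent end-point.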
VDR inhibitor = inhibitors of human vitamin D receptor; AID 504847; P11473; VDR-SRC2-3 peptide fluorescence polarization, 2 h; Potency, µM, for inactives: max response, negative = inhibition, actives largely listed as inhibitors; 400,000 compounds, 0.93% hits; also: potency is read from the fitted curve at half-maximal effect; % is scaled to controls: 0 for no effect and ±100 for the full control effect
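The screen uses fluorescence polarization to detect compounds that interfere with recruitment of the SRC2-3 coactivator peptide to VDR; plates are read after 2 h at room temperature.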
* = called active by the depositor; ? = inconclusive; · = not tested or not shown. Unless noted, calls follow the shape of the dose curve; as a rule, active = well fitted curve in the direction sought with a large enough effect; inconclusive = small, poorly fitted or top-dose-only effect, or another doubt; inactive = no such curve, though single readings can be large; an effect the other way counts as inactive or inconclusive.

SMILES | PLK1 PBD block | KAT2A inh | Rango complex inh | Rango dissoc inh | PI5P4Ka inh | VDR inhibitor
C[C@H](N)C(=O)NCC(=O)N[C@H]1CSSC[C@@H](C(=O)O)NC(=O)[C@H](CO)NC(=O)[C@H]([C@@H](C)O)NC(=O)[C@H](Cc2ccccc2)NC(=O)[C@H]([C@@H](C)O)NC(=O)[C@H](CCCCN)NC(=O)[C@@H](Cc2c[nH]c3ccccc23)NC(=O)[C@H](Cc2ccccc2)NC(=O)[C@H](Cc2ccccc2)NC(=O)[C@H](CC(N)=O)NC(=O)[C@H](CCCCN)NC1=O | · | -18.6% | · | · | · | -5.6%
O=C1NC(=S)N/C1=C/c1cccn1-c1ccc([N+](=O)[O-])cc1 | -11.8% | -18.7% | -0.7% | -11.8% | -54.7* | ?
CCOC(=O)c1c(C)nc(C)c(C(=O)OCC)c1-c1ccc(O)c(OC)c1 | 6.7µM* | -11.2% | 7.5% | -19.2% | -21.7 | ?
O=C(Cc1ccccc1)NN1C(=O)/C(=C/c2ccc(C(=O)O)cc2)SC1=S | -13.6% | 0.0% | -0.2% | 52.9% | -1.3 | -17.7%
NS(=O)(=O)c1ccc(O)c(NC(=O)c2ccc([N+](=O)[O-])o2)c1 | 4.23µM* | ? | -3.8% | 10.1% | ? | ?
CC(=O)c1cc(NC(=O)c2ccc(C)cc2)c(=O)oc1C | 10.6µM* | -9.8% | -2.0% | 2.1% | -8.8 | ?
Fc1ccc(-n2c(=S)[nH]c3cccnc32)cc1 | 11.9µM* | -16.7% | 3.5% | 1.6% | -1.2 | -15.5%
O=C1CC(c2ccc(O)cc2)Oc2cc(O)cc(O)c21 (stereo not drawn) | -10.9% | -8.3% | 5.8% | 5.7% | -14.4 | 1.4%
Cc1ccc(C)c(Cn2c3ccccc3c3cnn(CC(=O)NC4CCC(C)CC4)c(=O)c32)c1 (stereo not drawn) | · | -6.6% | · | · | · | 13.7%
O=C(COC(=O)c1ccc(NS(=O)(=O)c2cccs2)cc1)Nc1nc2c(F)c(F)c(F)cc2s1 | -24.7% | -12.6% | ? | -19.0% | -90.4* | -7.8%
C=CCn1cccc(C(=O)Nc2ccc(OC)c(OC)c2)c1=O | -24.9% | -8.8% | 2.6% | 2.6% | -8.5 | -12.0%
O=Cc1ccc(C(=O)OCC(=O)NC(=O)Nc2ccccc2F)cc1 | 4.9% | -5.0% | 4.0% | 1.5% | -56.6* | 8.9%
COc1ccc(C2Nc3ccccc3C(=O)N2NS(C)(=O)=O)c(OC)c1 (stereo not drawn) | 21.2µM* | -8.0% | 3.6% | -1.4% | 0.0 | ?
COC(=O)[C@H](Cc1ccccc1)NC(=O)O[C@@H]1C(=O)c2ccc(OC)cc2O[C@H]1c1cccc(C(F)(F)F)c1 | · | · | · | · | · | 6.0%
COc1ccc(C2CC(c3cccc(OC)c3)n3nc(N)nc3N2)cc1 (stereo not drawn) | -0.5% | 1.9% | 1.4% | 0.6% | 0.2 | -14.8%
O=[N+]([O-])c1ccccc1SN(Cc1ccccc1)c1ccccn1 | 11.9µM* | -3.4% | ? | -3.4% | 10.2 | -8.4%
CS(=O)(=O)N(CC(=O)NCc1ccccc1Cl)C1CCCCC1 | -10.5% | -5.6% | -4.2% | -11.8% | 1.1 | -18.2%
O=c1nc2c(O)cccn2c2c1c(=O)[nH]c1ccccc12 | 23.8µM* | ? | ? | ? | -58.2* | 2.2%
CC(=O)c1sc2nc(CSc3nncn3C)[nH]c(=O)c2c1C | -16.4% | -14.6% | -2.0% | 0.5% | -22.5 | -13.9%
Cc1ccc(-c2nc3c(C)cccn3c2Nc2ccccc2C)s1 | · | -14.6% | · | · | · | -1.2%
COc1ccc(/C=C/c2nc(C#N)c(N3CCCCC3)o2)cc1OC | · | -21.4% | · | · | · | 18.5%
O=C(COc1cccc2c1CCN(Cc1ccccc1F)C2=O)N1CCCCC1 | 4.6% | 0.6% | -4.4% | -13.1% | -3.3 | 5.5%
Cc1cc2nc(-c3cccc(NC(=O)COc4ccc(C(C)C)cc4)c3)oc2cc1C | · | -16.0% | · | · | · | 6.1%
O=C(O)CSc1ncnc2sc(-c3ccccc3)cc12 | -12.4% | -8.4% | 0.9% | 0.9% | -78.1* | 4.1%
O=C1/C(=C/c2ccccn2)SC(=S)N1Nc1ncc(C(F)(F)F)cc1Cl | ? | · | -1.0% | -9.9% | -65.9* | 28.2µM*
SMILES | PLK1 PBD block | KAT2A inh | Rango complex inh | Rango dissoc inh | PI5P4Ka inh | VDR inhibitor
O=C(CSc1nc2c([nH]c3ccccc32)c(=O)n1-c1ccccc1)N1CCCCC1 | · | -0.9% | · | · | · | 5.6%
CCOC(=O)N1CCN(C(=O)c2ccc([N+](=O)[O-])cc2Cl)CC1 | 23.8µM* | -13.5% | -3.2% | 7.9% | -12.1 | ?
Cc1ccc(S(=O)(=O)N2[C@@H](c3cccc(Cl)c3)C(C(=O)O)=CC[C@H]2c2ccc(C(C)C)cc2)cc1 | 21.2µM* | ? | -0.1% | -0.1% | -23.7 | -20.5%
COc1ccc(N2CCN(C(=O)CCNS(=O)(=O)c3ccccc3)CC2)cc1 | 9.47µM* | -6.5% | 5.1% | -10.7% | ? | ?
Cc1cc(C)cc(-n2ccnc2SCC(=O)Nc2cccc3ccccc23)c1 | · | 3.1% | · | · | · | 12.0%
CCOC(=O)N1CCC(NC(=O)CS(=O)(=O)Cc2nc(-c3ccccc3C)oc2C)CC1 | -2.3% | -2.2% | -1.5% | -9.7% | 1.0 | 20.6%
N#CC1=C2SCN(Cc3ccco3)CN2C(=O)CC1c1c(F)cccc1Cl (stereo not drawn) | 26.7µM* | -6.2% | ? | -29.5% | -50.3* | ?
CC(=O)c1ccc(/C=C/c2nc3ccccc3n2C)o1 | -19.2% | 11.2µM* | ? | ? | -0.7 | 0.9%
O=C(Nc1nnc(-c2cccs2)o1)c1cccc(C(F)(F)F)c1 | 29.9µM* | -9.2% | 8.2% | -0.8% | 9.6 | ?
CCOC(=O)CNC(=O)CSc1nc(-c2ccc(C)cc2)ns1 | -25.6% | 2.3% | 7.8% | -4.7% | 0.3 | ?
C[C@H]1C(=O)N(S(=O)(=O)c2ccccc2[N+](=O)[O-])[C@H]1c1ccc(-c2ccccc2)cc1 | · | · | · | · | · | 7.4%
O=C(CCc1ccc(S(=O)(=O)NC2CCCCC2)cc1)Nc1ccccc1 | 26.7µM* | -22.7% | -0.5% | 0.8% | -12.2 | -12.4%
COc1cc(NC(=O)CSc2ncnc3sc4c(c23)CCCC4)c(C(=O)O)cc1OC | 26.7µM* | -10.0% | -3.8% | -8.5% | -25.2 | -21.4%
CCNC1=C(Cl)C(=O)c2ccccc2C1=O | -4.1% | ? | -0.6% | -2.0% | -11.0 | -9.1%
CCCN(CC1CCCO1)C(=O)CCc1nnc(CCc2ccc(OC)cc2)o1 (stereo not drawn) | 13.4µM* | -5.3% | -0.3% | -12.5% | -19.8 | ?
COc1ccccc1/C=C1/C(=O)ON=C1C | 4.74µM* | 25.5% | -0.4% | 1.3% | -8.8 | 50.1µM*
NCC(O)COCCC12CC3CC(CC(C3)C1)C2 (stereo not drawn) | -4.5% | 1.9% | 1.3% | 15.4% | 10.6 | -8.5%
